Experimental data reported in the supplement of paper PMC10849652.
About 8,800 targets were measured; listed, in parts, are those with a hit and a random draw of the rest. About 0.5% of all pairs of compound and target were hits.

Assays:
Assay in all cases: log2 fold change, soluble protein after heating vs DMSO (PISA); higher = thermal stabilisation; K562 lysate, 10 uM; active = over 0.2 and 3.5 SD of the protein, either way, in both replicates (recomputed)
[1] = compound: CS(=O)(=O)CCNCc1ccc(-c2ccc3ncnc(Nc4ccc(OCc5cccc(F)c5)c(Cl)c4)c3c2)o1 [lapatinib]
How it was run: (§1)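 K562 pellets were dounce-homogenised in PBS pH 7.4 containing 1 mM MgCl2, and the crude extract, at 1 mg/mL protein, was exposed to 10 μM compound for 30 min. Aliquots were heated for 3 min across 48°C-58°C, pooled, brought to 0.5% NP-40 at 4°C and spun at 21,000xg for 90 min, with the supernatant taken as soluble protein. TMTpro 16plex LC-MS/MS with equalised channel sums quantified that protein. Values are log-two fold changes in thermal stability relative to solvent controls, taken from duplicates.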

[2] = compound: CS(=O)(=O)N1CCN(Cc2cc3nc(-c4cccc5[nH]ncc45)nc(N4CCOCC4)c3s2)CC1 [pictilisib]
How it was run: as §1

[3] = compound: C[C@@H](Oc1cc(-c2cnn(C3CCNCC3)c2)cnc1N)c1c(Cl)ccc(F)c1Cl [crizotinib]
How it was run: as §1

[4] = compound: C[C@H](C1=CC=C(C=C1)C(=O)NC2=C3C=CNC3=NC=C2)N
How it was run: as §1

[5] = compound: C[C@H](Nc1ncnc2nc[nH]c12)c1cc2cccc(Cl)c2c(=O)n1-c1ccccc1 [duvelisib]
How it was run: as §1

[6] = compound: Cc1cc(Nc2cc(CN3CCOCC3)c3nc(C)c(Cc4ccc(Cl)cc4F)n3n2)n[nH]1 [gandotinib]
How it was run: as §1

[7] = compound: Cc1cc(Nc2cc(N3CCN(C)CC3)nc(Sc3ccc(NC(=O)C4CC4)cc3)n2)n[nH]1 [tozasertib]
How it was run: as §1

[8] = compound: Cc1ccc(-n2nc(C(C)(C)C)cc2NC(=O)Nc2ccc(OCCN3CCOCC3)c3ccccc23)cc1 [doramapimod]
How it was run: as §1

[9] = compound: Cc1ccc(NC(=O)c2ccc(CN3CC[C@H](N(C)C)C3)c(C(F)(F)F)c2)cc1Nc1nccc(-c2cncnc2)n1 [bafetinib]
How it was run: as §1

[10] = compound: Cc1cccc(CC(=O)N2CCc3c2ccc(-c2cn(C)c4ncnc(N)c24)c3F)n1
How it was run: as §1

[11] = compound: Cc1cn(-c2cc(NC(=O)c3ccc(C)c(Nc4nccc(-c5cccnc5)n4)c3)cc(C(F)(F)F)c2)cn1 [nilotinib]
How it was run: as §1

[12] = compound: Cc1nc(Nc2n[nH]c3c2CN(C(=O)N[C@H](CN(C)C)c2ccccc2)C3(C)C)c2sccc2n1
How it was run: as §1

[13] = compound: Cc1nc(Nc2ncc(C(=O)Nc3c(C)cccc3Cl)s2)cc(N2CCN(CCO)CC2)n1 [dasatinib]
How it was run: as §1

[14] = compound: Cc1ncc(-c2ccnc(Nc3ccc(S(C)(=O)=O)cc3)n2)n1C(C)C
How it was run: as §1

[15] = compound: Cn1cc(-c2ccc3c(c2)CCN3C(=O)Cc2cccc(C(F)(F)F)c2)c2c(N)ncnc21
How it was run: as §1

[16] = compound: Cn1cc(CNCC2CCN(c3ncc(C(=O)NO)cn3)CC2)c2ccccc21 [quisinostat]
How it was run: as §1

[17] = compound: Cn1cncc1[C@@](N)(c1ccc(Cl)cc1)c1ccc2c(c1)c(-c1cccc(Cl)c1)cc(=O)n2C [tipifarnib]
How it was run: as §1

[18] = compound: NC(=O)Nc1cc(-c2cccc(F)c2)sc1C(=O)N[C@H]1CCCNC1
How it was run: as §1

[19] = compound: NC(=O)c1cnc(N[C@@H]2CCCC[C@@H]2N)nc1Nc1cccc(-n2nccn2)c1
How it was run: as §1

[20] = compound: NC1(c2ccc(-c3nc4ccn5c(=O)[nH]nc5c4cc3-c3ccccc3)cc2)CCC1
How it was run: as §1

Measured: log2 fold change

BLOC1S6 (UniProt Q9UL45)
Sequence of UniProt Q9UL45 (Q9UL45 whole entry, looked up): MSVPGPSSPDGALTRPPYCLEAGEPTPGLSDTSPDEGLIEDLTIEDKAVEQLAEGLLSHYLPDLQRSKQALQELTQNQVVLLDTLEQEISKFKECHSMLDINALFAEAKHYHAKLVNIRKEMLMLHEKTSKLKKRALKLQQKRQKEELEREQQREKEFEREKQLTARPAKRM
inactive: [1] -0.018 | [2] -0.037 | [3] 0.062 | [4] 0.048 | [5] 0.021 | [6] 0.031 | [7] -0.11 | [8] -0.011 | [9] 0.033 | [10] -0.066 | [11] -0.073 | [12] 0.036 | [13] 0.093 | [14] 0.093 | [15] -0.008 | [16] 0.042 | [17] -0.063 | [18] -0.049 | [19] -0.023 | [20] 0.096

CEPT1 (UniProt Q9Y6K0)
inactive: [1] -0.121 | [2] -0.08 | [3] -0.122 | [4] -0.106 | [5] -0.019 | [6] -0.058 | [7] 0.025 | [8] -0.07 | [9] -0.124 | [11] -0.053 | [12] -0.015 | [13] -0.018 | [14] 0.028 | [15] 0.06 | [16] -0.021 | [17] -0.068 | [18] 0.028 | [19] -0.008 | [20] -0.094
active: [10] 0.223

ATP6V1B1 (UniProt P15313)
Sequence of UniProt P15313 (P15313 whole entry, looked up): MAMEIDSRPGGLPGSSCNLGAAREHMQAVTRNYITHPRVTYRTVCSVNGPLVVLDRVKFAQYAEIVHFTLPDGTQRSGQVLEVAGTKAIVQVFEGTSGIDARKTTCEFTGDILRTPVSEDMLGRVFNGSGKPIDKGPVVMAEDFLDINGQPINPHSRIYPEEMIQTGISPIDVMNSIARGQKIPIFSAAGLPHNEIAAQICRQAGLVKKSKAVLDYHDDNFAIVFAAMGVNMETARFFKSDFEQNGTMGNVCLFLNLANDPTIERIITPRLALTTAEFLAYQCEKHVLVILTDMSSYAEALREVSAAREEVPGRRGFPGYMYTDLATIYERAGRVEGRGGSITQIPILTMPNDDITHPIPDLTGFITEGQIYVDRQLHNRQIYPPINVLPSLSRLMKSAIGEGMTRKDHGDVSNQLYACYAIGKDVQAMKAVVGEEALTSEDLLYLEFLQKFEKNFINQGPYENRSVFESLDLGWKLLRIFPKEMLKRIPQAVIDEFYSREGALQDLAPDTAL
inactive: [1] -0.028 | [2] -0.028 | [3] -0.035 | [4] -0.232 | [5] -0.001 | [6] 0.099 | [7] 0 | [8] 0.042 | [9] -0.044 | [10] 0.129 | [11] -0.024 | [12] 0.029 | [13] 0.034 | [14] -0.045 | [15] -0.021 | [16] -0.029 | [17] -0.036 | [18] 0.01 | [19] 0.019 | [20] 0.008

CCNB2 (UniProt O95067)
inactive: [1] -0.048 | [2] -0.091 | [3] -0.018 | [4] -0.016 | [5] 0.032 | [6] -0.108 | [7] 0.023 | [8] 0.009 | [9] -0.035 | [10] 0.068 | [11] -0.053 | [12] 0.081 | [13] -0.016 | [15] -0.046 | [16] -0.081 | [17] -0.029 | [18] 0.012 | [19] -0.038 | [20] 0
active: [14] 0.21

CEP76 (UniProt Q8TAP6)
inactive: [1] -0.031 | [2] -0.073 | [3] -0.106 | [4] -0.063 | [5] 0.141 | [6] 0.007 | [7] 0.079 | [8] 0.085 | [9] -0.115 | [10] 0.027 | [11] -0.005 | [12] -0.021 | [13] -0.002 | [14] -0.021 | [15] -0.005 | [17] 0.006 | [18] -0.01 | [19] -0.015 | [20] -0.02
active: [16] -0.241

CANX isoform 2 (UniProt P27824)
Sequence of UniProt P27824 (P27824 whole entry, looked up): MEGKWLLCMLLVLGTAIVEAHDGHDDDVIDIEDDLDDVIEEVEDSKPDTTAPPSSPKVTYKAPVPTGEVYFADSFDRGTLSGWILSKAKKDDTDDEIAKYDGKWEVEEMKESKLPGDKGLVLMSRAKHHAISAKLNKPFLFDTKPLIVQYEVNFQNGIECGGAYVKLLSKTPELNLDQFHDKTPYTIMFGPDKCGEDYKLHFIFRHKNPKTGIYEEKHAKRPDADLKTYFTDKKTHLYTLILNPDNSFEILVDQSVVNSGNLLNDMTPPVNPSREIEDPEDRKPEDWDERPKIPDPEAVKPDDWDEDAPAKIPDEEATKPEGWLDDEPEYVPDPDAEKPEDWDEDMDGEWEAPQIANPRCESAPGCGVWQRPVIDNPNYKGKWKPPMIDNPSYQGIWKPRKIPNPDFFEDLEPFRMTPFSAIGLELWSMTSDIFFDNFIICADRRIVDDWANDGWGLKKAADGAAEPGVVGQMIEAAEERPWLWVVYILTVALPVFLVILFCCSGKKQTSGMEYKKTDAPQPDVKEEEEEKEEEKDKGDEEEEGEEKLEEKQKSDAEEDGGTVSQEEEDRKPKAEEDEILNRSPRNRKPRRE
inactive: [1] 0.018 | [2] 0.037 | [3] -0.002 | [4] -0.037 | [5] 0.015 | [6] 0.026 | [7] 0.015 | [8] 0.006 | [9] 0.017 | [10] 0.052 | [11] -0.006 | [12] 0.008 | [13] 0.012 | [14] -0.02 | [15] -0.02 | [16] -0.029 | [17] -0.064 | [18] -0.011 | [19] -0.004 | [20] -0.011

CAD (UniProt P27708)
Sequence of UniProt P27708 (P27708 whole entry, looked up): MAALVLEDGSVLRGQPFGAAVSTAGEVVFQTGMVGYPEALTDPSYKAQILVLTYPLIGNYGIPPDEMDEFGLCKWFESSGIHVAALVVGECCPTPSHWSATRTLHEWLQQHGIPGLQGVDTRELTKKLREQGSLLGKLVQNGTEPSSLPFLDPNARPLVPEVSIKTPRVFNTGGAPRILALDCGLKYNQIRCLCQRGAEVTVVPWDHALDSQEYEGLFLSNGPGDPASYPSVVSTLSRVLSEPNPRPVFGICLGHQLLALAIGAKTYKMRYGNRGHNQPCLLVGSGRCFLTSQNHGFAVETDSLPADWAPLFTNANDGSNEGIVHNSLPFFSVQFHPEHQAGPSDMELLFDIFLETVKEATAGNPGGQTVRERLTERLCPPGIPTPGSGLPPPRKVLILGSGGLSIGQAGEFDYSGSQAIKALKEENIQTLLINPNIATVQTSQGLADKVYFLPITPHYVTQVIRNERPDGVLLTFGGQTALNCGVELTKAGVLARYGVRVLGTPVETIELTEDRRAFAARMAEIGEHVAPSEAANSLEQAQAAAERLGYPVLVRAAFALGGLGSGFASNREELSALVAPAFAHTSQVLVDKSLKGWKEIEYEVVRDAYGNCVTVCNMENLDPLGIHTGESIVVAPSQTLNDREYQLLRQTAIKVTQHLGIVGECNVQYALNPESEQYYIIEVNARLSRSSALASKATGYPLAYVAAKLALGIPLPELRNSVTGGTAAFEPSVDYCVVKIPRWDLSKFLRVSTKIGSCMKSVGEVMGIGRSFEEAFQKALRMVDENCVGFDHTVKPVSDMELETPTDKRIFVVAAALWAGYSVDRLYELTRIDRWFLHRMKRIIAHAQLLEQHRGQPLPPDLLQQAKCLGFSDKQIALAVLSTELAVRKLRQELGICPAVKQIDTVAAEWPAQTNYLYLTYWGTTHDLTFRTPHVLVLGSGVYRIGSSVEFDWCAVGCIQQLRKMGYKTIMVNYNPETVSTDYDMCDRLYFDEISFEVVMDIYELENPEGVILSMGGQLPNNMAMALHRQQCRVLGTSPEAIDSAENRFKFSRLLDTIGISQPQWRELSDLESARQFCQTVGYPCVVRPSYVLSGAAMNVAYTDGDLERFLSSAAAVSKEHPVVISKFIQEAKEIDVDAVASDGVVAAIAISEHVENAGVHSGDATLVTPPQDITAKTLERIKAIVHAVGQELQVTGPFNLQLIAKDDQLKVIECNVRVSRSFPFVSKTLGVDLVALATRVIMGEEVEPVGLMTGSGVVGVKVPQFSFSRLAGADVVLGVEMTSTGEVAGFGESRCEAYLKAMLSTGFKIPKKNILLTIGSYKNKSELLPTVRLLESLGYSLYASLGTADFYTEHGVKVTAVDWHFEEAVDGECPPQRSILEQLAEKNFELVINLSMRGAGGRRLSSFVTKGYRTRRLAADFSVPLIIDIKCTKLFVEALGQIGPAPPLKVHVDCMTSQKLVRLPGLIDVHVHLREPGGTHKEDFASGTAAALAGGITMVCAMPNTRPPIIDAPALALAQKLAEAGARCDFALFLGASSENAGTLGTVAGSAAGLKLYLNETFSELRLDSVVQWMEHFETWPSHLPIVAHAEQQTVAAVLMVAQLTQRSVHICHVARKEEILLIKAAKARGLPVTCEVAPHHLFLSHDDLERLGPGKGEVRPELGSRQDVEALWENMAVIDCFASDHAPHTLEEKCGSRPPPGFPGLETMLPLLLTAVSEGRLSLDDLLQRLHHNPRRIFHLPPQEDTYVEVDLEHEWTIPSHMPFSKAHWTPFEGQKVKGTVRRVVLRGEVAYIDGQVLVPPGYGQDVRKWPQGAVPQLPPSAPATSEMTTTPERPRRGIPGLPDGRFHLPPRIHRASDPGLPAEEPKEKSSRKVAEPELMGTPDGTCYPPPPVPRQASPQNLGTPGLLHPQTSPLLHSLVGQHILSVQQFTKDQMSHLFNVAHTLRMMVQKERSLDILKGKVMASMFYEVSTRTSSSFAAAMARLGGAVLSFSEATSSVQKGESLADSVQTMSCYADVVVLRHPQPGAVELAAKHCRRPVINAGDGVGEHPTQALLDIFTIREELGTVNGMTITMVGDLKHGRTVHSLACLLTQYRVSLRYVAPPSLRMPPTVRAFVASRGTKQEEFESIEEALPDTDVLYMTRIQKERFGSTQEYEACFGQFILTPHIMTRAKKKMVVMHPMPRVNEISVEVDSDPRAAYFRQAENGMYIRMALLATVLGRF
inactive: [1] -0.023 | [2] -0.02 | [3] -0.038 | [4] -0.024 | [5] -0.011 | [6] -0.019 | [7] 0 | [8] 0.02 | [9] -0.052 | [10] 0.07 | [11] 0.004 | [12] 0.013 | [13] -0.094 | [14] -0.001 | [15] 0.038 | [16] -0.02 | [17] -0.005 | [18] 0.023 | [19] -0.006 | [20] 0.004

CHCHD2 (UniProt Q9Y6H1)
Sequence of UniProt Q9Y6H1 (Q9Y6H1 whole entry, looked up): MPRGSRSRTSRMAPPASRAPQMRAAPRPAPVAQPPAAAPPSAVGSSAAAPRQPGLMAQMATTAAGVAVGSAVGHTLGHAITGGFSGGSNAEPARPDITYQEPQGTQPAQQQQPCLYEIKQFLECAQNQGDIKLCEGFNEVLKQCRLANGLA
inactive: [1] 0.035 | [2] 0 | [3] 0.119 | [4] 0.044 | [5] -0.008 | [6] 0.021 | [7] 0.102 | [8] -0.021 | [9] 0.288 | [10] -0.138 | [11] -0.102 | [12] 0.039 | [13] 0.016 | [14] -0.075 | [15] 0.031 | [16] -0.049 | [17] 0.058 | [18] -0.014 | [19] -0.029 | [20] 0.136

BRD3 (UniProt Q15059)
inactive: [1] 0.014 | [2] 0.004 | [3] -0.022 | [5] 0.1 | [6] 0.147 | [7] 0.048 | [8] -0.074 | [9] -0.016 | [10] 0.154 | [11] -0.069 | [12] 0.074 | [13] -0.011 | [14] 0.025 | [15] -0.018 | [16] 0.013 | [17] 0.013 | [18] 0.066 | [19] -0.024 | [20] -0.185
active: [4] -0.333

CASP6 (UniProt P55212)
inactive: [1] 0.024 | [2] -0.004 | [3] 0.009 | [4] 0.195 | [5] 0.003 | [6] -0.02 | [7] 0.022 | [8] 0.013 | [9] 0.054 | [10] -0.038 | [11] 0.018 | [12] 0.017 | [13] 0.005 | [14] -0.026 | [15] -0.001 | [16] 0.013 | [17] -0.027 | [18] -0.034 | [19] 0.003 | [20] 0.023

BUD23 isoform 3 (UniProt O43709)
inactive: [1] 0.052 | [2] -0.017 | [3] 0.07 | [5] 0.025 | [6] 0.136 | [7] -0.073 | [8] -0.035 | [9] -0.088 | [10] 0.152 | [11] -0.003 | [12] -0.008 | [13] 0.035 | [14] -0.084 | [15] 0.035 | [16] 0.009 | [17] 0.015 | [18] 0.035 | [19] -0.076 | [20] -0.017
active: [4] -0.305

ATP6V0A2 (UniProt Q9Y487)
Sequence of UniProt Q9Y487 (Q9Y487 whole entry, looked up): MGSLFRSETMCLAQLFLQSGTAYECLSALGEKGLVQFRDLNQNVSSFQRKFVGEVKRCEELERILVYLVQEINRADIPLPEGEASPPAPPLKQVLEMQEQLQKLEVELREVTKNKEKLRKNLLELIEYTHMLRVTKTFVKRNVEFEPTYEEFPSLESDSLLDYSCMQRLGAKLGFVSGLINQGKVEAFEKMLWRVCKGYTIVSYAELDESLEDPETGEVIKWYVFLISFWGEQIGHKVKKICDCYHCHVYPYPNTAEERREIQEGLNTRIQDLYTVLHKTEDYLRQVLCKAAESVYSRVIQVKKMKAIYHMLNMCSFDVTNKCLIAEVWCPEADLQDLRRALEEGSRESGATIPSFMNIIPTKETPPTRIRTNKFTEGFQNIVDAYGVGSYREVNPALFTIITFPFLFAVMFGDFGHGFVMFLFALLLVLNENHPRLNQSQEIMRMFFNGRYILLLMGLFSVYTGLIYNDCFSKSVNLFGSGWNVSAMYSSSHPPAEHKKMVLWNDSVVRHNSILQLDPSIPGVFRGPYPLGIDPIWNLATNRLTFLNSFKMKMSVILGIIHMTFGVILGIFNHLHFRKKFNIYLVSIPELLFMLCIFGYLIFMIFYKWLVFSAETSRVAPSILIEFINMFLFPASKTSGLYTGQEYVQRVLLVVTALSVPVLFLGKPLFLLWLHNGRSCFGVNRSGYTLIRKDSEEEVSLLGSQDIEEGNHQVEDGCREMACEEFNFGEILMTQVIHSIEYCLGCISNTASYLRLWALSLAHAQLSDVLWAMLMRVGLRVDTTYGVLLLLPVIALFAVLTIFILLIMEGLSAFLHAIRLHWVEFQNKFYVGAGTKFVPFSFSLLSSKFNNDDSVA
inactive: [1] -0.07 | [2] -0.047 | [3] -0.016 | [5] 0.026 | [6] 0.108 | [7] 0.004 | [8] 0.023 | [9] -0.046 | [10] 0.13 | [11] 0.034 | [12] -0.008 | [13] -0.028 | [14] 0.027 | [15] 0.003 | [16] -0.065 | [17] -0.033 | [18] -0.011 | [19] 0.001 | [20] -0.001
active: [4] -0.227

ATG4B (UniProt Q9Y4P1)
inactive: [1] 0.012 | [2] -0.042 | [3] -0.087 | [4] 0.114 | [5] 0.01 | [6] -0.128 | [7] -0.013 | [8] 0.004 | [9] -0.008 | [10] -0.059 | [11] 0.045 | [12] 0.001 | [13] -0.049 | [14] 0.008 | [15] 0.044 | [16] -0.055 | [17] -0.019 | [18] 0.024 | [19] -0.05 | [20] 0.005

CCT6A (UniProt P40227)
Sequence of UniProt P40227 (P40227 whole entry, looked up): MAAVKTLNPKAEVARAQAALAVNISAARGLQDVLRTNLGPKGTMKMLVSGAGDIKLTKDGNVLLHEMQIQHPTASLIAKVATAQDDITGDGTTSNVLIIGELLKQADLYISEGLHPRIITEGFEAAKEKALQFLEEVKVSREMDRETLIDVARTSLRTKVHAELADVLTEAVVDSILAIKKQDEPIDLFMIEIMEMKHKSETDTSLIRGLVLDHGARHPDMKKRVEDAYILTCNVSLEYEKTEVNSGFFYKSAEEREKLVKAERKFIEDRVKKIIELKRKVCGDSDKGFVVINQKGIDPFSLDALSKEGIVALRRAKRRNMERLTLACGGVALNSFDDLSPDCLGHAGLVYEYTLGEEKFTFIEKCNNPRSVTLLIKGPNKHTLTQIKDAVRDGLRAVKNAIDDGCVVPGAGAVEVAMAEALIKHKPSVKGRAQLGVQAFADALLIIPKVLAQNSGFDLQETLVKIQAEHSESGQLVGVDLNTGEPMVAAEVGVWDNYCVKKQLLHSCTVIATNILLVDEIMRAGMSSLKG
inactive: [1] -0.01 | [2] 0.008 | [3] 0.026 | [4] 0.009 | [5] -0.004 | [6] -0.018 | [7] -0.012 | [8] -0.013 | [9] 0.013 | [10] -0.028 | [11] -0.003 | [12] -0.004 | [13] -0.001 | [14] -0.007 | [15] 0.001 | [16] 0.037 | [17] 0.014 | [18] -0.005 | [19] 0.003 | [20] 0.005

CDC40 (UniProt O60508)
inactive: [1] -0.028 | [2] 0.039 | [3] -0.053 | [4] -0.027 | [5] 0 | [6] 0.002 | [7] -0.038 | [8] -0.005 | [9] -0.033 | [10] 0.006 | [11] -0.015 | [12] -0.026 | [13] -0.005 | [14] 0.039 | [15] 0.058 | [16] -0.138 | [17] 0.046 | [18] 0.02 | [19] 0.063 | [20] 0.097

ATP2B4 (UniProt P23634)
active: [10] 0.221
inactive: [1] -0.022 | [2] -0.018 | [3] 0.018 | [4] -0.166 | [5] 0.053 | [6] 0.082 | [7] 0.046 | [8] 0.049 | [9] -0.125 | [11] -0.05 | [12] 0.098 | [13] -0.031 | [14] 0.003 | [15] 0.021 | [16] 0.164 | [17] -0.028 | [18] -0.019 | [19] 0.019 | [20] 0.008
